# Experimental data: PubChem BioAssay (NCI)
# This is part of a sample that, as a whole, favours compounds with a hit. Of some 83,000 tested, about 20% had one in any assay.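 The endpoint reported here, percent growth, reads 100 for growth as untreated, 0 for no net growth and -100 for all cells dead.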 Active and inactive are the calls of the source. The calls were made as follows: active = growth percent below 10; inactive = the rest.
# Columns and labels:
# Assay in all cases: NCI-60 one-dose screen, 48 h (100 = growth as untreated, 0 = no growth, -100 = all killed)
# [1] = tested on: A549/ATCC NSCLC; details: 10 µM unless noted
# [2] = tested on: COLO 205 colon; details: 10 µM
# [3] = tested on: MALME-3M melanoma; details: 10 µM unless noted
# [4] = tested on: MDA-MB-231 breast; details: 10 µM unless noted
# [5] = tested on: RXF 393 renal; details: 10 µM unless noted
# [6] = tested on: UACC-257 melanoma; details: 10 µM unless noted
# [7] = tested on: HT29 colon; details: 10 µM unless noted
# [8] = tested on: SK-MEL-5 melanoma; details: 10 µM unless noted
# [9] = tested on: LOX IMVI melanoma; details: 10 µM unless noted
# [10] = tested on: SK-MEL-2 melanoma; details: 10 µM unless noted
# [11] = tested on: UO-31 renal; details: 10 µM unless noted
# [12] = tested on: ACHN renal; details: 10 µM unless noted
# [13] = tested on: A498 renal; details: 10 µM unless noted
# [14] = tested on: CCRF-CEM leukemia; details: 10 µM unless noted
# [15] = tested on: MOLT-4 leukemia; details: 10 µM
# [16] = tested on: OVCAR-5 ovarian; details: 10 µM unless noted
# [17] = tested on: OVCAR-4 ovarian; details: 10 µM unless noted
# [18] = tested on: IGROV1 ovarian; details: 10 µM
# [19] = tested on: MDA-MB-435 melanoma; details: 10 µM unless noted
# [20] = tested on: CAKI-1 renal; details: 10 µM unless noted
SMILES,growth [1],growth [2],growth [3],growth [4],growth [5],growth [6],growth [7],growth [8],growth [9],growth [10],growth [11],growth [12],growth [13],growth [14],growth [15],growth [16],growth [17],growth [18],growth [19],growth [20]
CN(Cc1cccnc1)N=O,94.5% (inactive),105% (inactive),96.6% (inactive),103% (inactive),104% (inactive),95.7% (inactive),102% (inactive),103% (inactive),93.5% (inactive),89% (inactive),84.7% (inactive),103% (inactive),104% (inactive),100% (inactive),102% (inactive),99.8% (inactive),102% (inactive),99.7% (inactive),103% (inactive),
CCC[CH2][Sn]([CH2]CCC)([CH2]CCC)[O]C(=O)CC,-78.8% (active),-86.7% (active),-75.8% (active),-79.4% (active),,-94.2% (active),-81.2% (active),,-83.3% (active),-83.2% (active),-90.4% (active),-96.7% (active),-96.4% (active),,7.41% (active),-91.2% (active),-99.4% (active),-80.2% (active),-89.3% (active),-95.2% (active)
CNC(=O)O/N=C(/C)c1ccc(Cl)cc1,99.3% (inactive),107% (inactive),101% (inactive),120% (inactive),110% (inactive),104% (inactive),99.1% (inactive),101% (inactive),106% (inactive),97.2% (inactive),83.8% (inactive),129% (inactive),92.2% (inactive),96.3% (inactive),93.9% (inactive),111% (inactive),97.3% (inactive),101% (inactive),98.3% (inactive),98.2% (inactive)
CC(=O)OC1CCC2(C)C(=CCC3C4CC(CN5CC5)C(=O)C4(C)CCC32)C1 (stereo unspecified),94.1% (inactive),89.2% (inactive),103% (inactive),99.6% (inactive),93.6% (inactive),93.3% (inactive),85.2% (inactive),99.1% (inactive),44.1% (inactive),106% (inactive),34.1% (inactive),76.4% (inactive),86.7% (inactive),18.3% (inactive),15.6% (inactive),97.7% (inactive),83.1% (inactive),89.2% (inactive),90.4% (inactive),88% (inactive)
CCOC(=O)C1(c2ccccc2)CCN(CC(=O)c2ccc(NC(C)=O)cc2)CC1,95% (inactive),103% (inactive),,102% (inactive),124% (inactive),104% (inactive),103% (inactive),103% (inactive),88.8% (inactive),89.2% (inactive),,96% (inactive),94.5% (inactive),99.3% (inactive),102% (inactive),100% (inactive),122% (inactive),,106% (inactive),95.4% (inactive)
C/C(=N/OC(=O)N(C)C)c1cc(Cl)ccc1Cl,101% (inactive),100% (inactive),95.9% (inactive),111% (inactive),102% (inactive),103% (inactive),100% (inactive),100% (inactive),,95.7% (inactive),77.4% (inactive),100% (inactive),86.8% (inactive),91.7% (inactive),89.7% (inactive),104% (inactive),107% (inactive),104% (inactive),99.2% (inactive),98.9% (inactive)
CNC(=O)Oc1ccccc1-c1ccccc1,96.2% (inactive),113% (inactive),102% (inactive),114% (inactive),120% (inactive),101% (inactive),101% (inactive),107% (inactive),104% (inactive),76.3% (inactive),81.8% (inactive),108% (inactive),93.2% (inactive),94.1% (inactive),96% (inactive),111% (inactive),110% (inactive),99.3% (inactive),99.3% (inactive),95.5% (inactive)
CCC[CH2][Sn]1([CH2]CCC)[O]C(=O)c2cccc([N+](=O)[O-])c2C(=O)[O]1,42.4% (inactive),-97.1% (active),-88.4% (active),-89.1% (active),-95.2% (active),-94.1% (active),-75% (active),-89.8% (active),-72% (active),-92% (active),-100% (active),-100% (active),-94.5% (active),-47.7% (active),-24.4% (active),-95.6% (active),-91.6% (active),-76% (active),-99.2% (active),-93.4% (active)
O=C(O)CNC(=O)c1ccccc1,101% (inactive),104% (inactive),133% (inactive),110% (inactive),102% (inactive),92.4% (inactive),114% (inactive),98.9% (inactive),95.9% (inactive),97.2% (inactive),95.8% (inactive),102% (inactive),85% (inactive),101% (inactive),,98.6% (inactive),105% (inactive),105% (inactive),100% (inactive),83.2% (inactive)
